# In PubChem BioAssay AID504465 (National Center for Advancing Translational Sciences (NCATS), 2011):
# Out of some 2,100 compounds screened, about 210 (10%) were called active. About 53% were inconclusive and are not listed. The call rests on the fitted dose curve; in most records, active means well fitted inhibition curve with a large enough effect; inconclusive means small, poorly fitted or top-dose-only effect, or effect the other way; inactive means no such curve, though single readings can be large or run the other way. The list shows a part of the results. Where a call stands in place of a potency, no number is given.
# Test: IN Cell qHTS Assay for Inhibitors of the mTORC1 Signaling Pathway in MEF (Tsc2-/-, p53-/-) Cells: Sytravon; further: nearly all actives have a fitted effect of over 60% in size
# Details: phospho-rpS6 immunofluorescence, 24 h; series mostly up to 38.3 µM
# Summary of the method: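 Immunofluorescence of rpS6 phosphorylation (Ser235/236) in mouse embryonic fibroblasts lacking Tsc2 and p53, after 24 h compound exposure; Hoechst-normalized signal imaged, each well scored as % active cells relative to rapamycin (7.5 nM) and DMSO controls.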
# Potency means the concentration at half of the fitted maximal effect.
row,Compound,Potency
1,CC(C)CN(CC(C)C)S(=O)(=O)c1ccc(C(=O)Nc2sc3c(c2C(N)=O)CC(C)(C)NC3(C)C)cc1,inactive
2,CCS(=O)(=O)c1ncc(Cl)c(C(=O)N2CCN(c3cccc(Cl)c3)CC2)n1,2.61 µM (active)
3,Cc1ccc(NC(=O)c2c(C)oc3ccc(O)c(CN4CCCCCC4)c23)cc1,inactive
4,COc1ccc(-c2nc(S(=O)(=O)c3ccc(C)cc3)c(N3CCCCC3)o2)cc1,13.1 µM (active)
5,COc1ccc(OC)c2sc(N(CCCN(C)C)C(=O)c3ccco3)nc12,14.7 µM (active)
6,CC(C)COc1ccc(C(=O)NCC2(N3CCN(C)CC3)CCCCC2)cc1,16.5 µM (active)
7,CC1CCN(S(=O)(=O)c2ccc3nc(Nc4cccc(C(F)(F)F)c4)ccc3c2)CC1,inactive
8,CCN1CCc2c(sc(NC(=O)c3ccc(S(=O)(=O)N4CCCC(C)C4)cc3)c2C(=O)OC)C1 (configuration not stated),inactive
9,CC(C)c1ccc(NC(=O)c2ccc(F)c(S(=O)(=O)N3CCN(c4ccccc4F)CC3)c2)cc1,inactive
10,CC1=C(c2ccc(C)c(C)c2)S(=O)(=O)N(Cc2ccc(C(=O)Nc3cc(F)ccc3F)cc2)C1=O,inactive
11,CCc1c(C)nc2nc(-c3ccccc3)nn2c1NCc1ccc(C)cc1,inactive
12,Cc1ccc(NC(=O)CCS(=O)(=O)c2ccc3nc(C)sc3c2)cc1,inactive
13,Cc1cccc(-n2ncc3c(Nc4c(C)cc(C)cc4C)ncnc32)c1,3.69 µM (active)
14,CCCCCn1c(-c2cccc(C)c2)nc2ccccc21,inactive
15,COc1ccc(-c2cc(C(F)(F)F)nc(S(C)(=O)=O)n2)cc1,11.7 µM (active)
16,Cc1ccc(NC(=O)c2c(C)oc3ccc(O)c(CN(C)Cc4ccccc4)c23)c(C)c1,inactive
17,O=c1oc2ccccc2cc1-c1cn2cc(Cc3ccccc3F)sc2n1,inactive
18,CCCN(CCC)CCCNC(=O)C1CCN(c2nc3ccc(CC)cc3s2)CC1,6.56 µM (active)
19,O=C(Nc1ccc(F)c(Cl)c1)c1cc(S(=O)(=O)N2CCc3ccccc3C2)ccc1F,inactive
20,c1ccc(N2CCN(c3ncnc4c3nc3n4CCCCC3)CC2)cc1,inactive
21,Cc1ccc2nc(N3CCC(C(=O)N4CCN(c5cccc(Cl)c5)CC4)CC3)[nH]c2c1,inactive
22,O=C(NCCc1ccc(F)cc1)C(=O)NCC(c1cccs1)S(=O)(=O)c1ccc(Cl)cc1 (configuration not stated),inactive
23,CCCCN1C(=O)C(O)(c2c(C)[nH]c3ccccc23)c2cc(Br)ccc21 (configuration not stated),inactive

row,Compound,Potency
1,Cc1cccc(C(CC(=O)NCC2(c3ccccc3)CCCC2)c2ccccc2)c1O (configuration not stated),inactive
2,COc1ccc(-c2nc3cc(C(C)C)ccc3o2)cc1NC(=O)c1ccccc1[N+](=O)[O-],inactive
3,Cc1ccc(-c2noc(CCCC(=O)NCc3ccco3)n2)cc1,inactive
4,COC(=O)C1=C(C)N(C(C)C)C(=O)C1(NC(=O)c1ccc(C(C)(C)C)cc1)C(F)(F)F (configuration not stated),20.7 µM (active)
5,CCN(CC)CCCNC(=O)c1nn(C)c2c1CSc1ccccc1-2,inactive
6,CCOc1ccccc1NC(=O)Cn1c(=O)n(CCC(=O)NCc2ccc3c(c2)OCO3)c(=O)c2ccccc21,4.65 µM (active)
7,CC(C)c1cnc2c(c1SCC(=O)c1ccc(Cl)cc1)c(=O)n(C)c(=O)n2C,inactive
8,CC1=C(C(=O)Nc2ccccc2C)C(c2cccs2)n2nc(SCc3ccccc3)nc2N1 (configuration not stated),inactive
9,CCOc1ccc(-c2nonc2NC(=O)c2oc3ccc(CC)cc3c2C)cc1,inactive
10,CCOC(=O)c1c(C)[nH]c(CCC(=O)NCCCN2CCN(c3cc(Cl)ccc3C)CC2)c1C,14.7 µM (active)
11,CCOC(=O)c1c(C)[nH]c(CCC(=O)NCCCN2CCN(c3cc(C)ccc3C)CC2)c1C,11.7 µM (active)
12,O=c1c(-c2cc(-c3ccc(F)cc3)nc3c2COc2ccc(Cl)cc2-3)coc2ccc(F)cc12,inactive
13,O=S(=O)(c1ccccc1)c1nc(-c2cccs2)oc1SCc1ccccc1F,inactive
14,COc1ccc(NC(=O)CSc2nc3ccccc3n2Cc2cccc(OC)c2)cc1,11.7 µM (active)
15,COc1ccc(CNC(=O)CCCN2C(=O)CSc3c2c(C)nn3-c2ccccc2)cc1,inactive
16,CCOC(=O)c1ccc(N2C(=O)c3n[nH]c(-c4cccs4)c3C2c2ccc(CC)cc2)cc1 (configuration not stated),inactive
17,O=C(NCC1CCN(Cc2cccc(F)c2)CC1)c1cc2ccc3cccnc3c2[nH]1,inactive
18,Cc1ccc(Nc2cc(C)nc3nc(Cc4ccc(Cl)cc4)nn23)cc1,inactive
19,CCOc1ccc(NC(=O)Cn2c(=O)cc(C)c3c(C)nn(C)c32)cc1,inactive
20,CCCCN(CCCNC(=O)c1cc(Nc2ccc(OC)c(OC)c2)nc2ccccc12)Cc1ccccc1,2.33 µM (active)
21,Cc1oc2ncnc(N3CCCCC3)c2c1C(=O)N1CCN(c2cccc(Cl)c2)CC1,inactive
22,Cc1ccc(S(=O)(=O)c2nnn3c2nc(NCc2cccs2)c2sccc23)cc1,inactive
23,COc1ccc(-c2n[nH]c3c2C(c2ccc(O)cc2)N(c2ccc(Br)cc2)C3=O)cc1 (configuration not stated),11.7 µM (active)

row,Compound,Potency
1,CC(=O)c1cccc(NC(c2ccc(F)cc2)c2nnc(-c3ccccc3)o2)c1 (configuration not stated),inactive
2,Cc1ccc(CN2C(=O)C(=O)c3cc(Br)cc(C)c32)cc1,5.85 µM (active)
3,COc1ccc(S(=O)(=O)Nc2ccc3oc4c(c3c2)CCCC4)cc1,inactive
4,COc1ccc(NC(=O)C2CCC(CNS(=O)(=O)c3ccc(Br)s3)CC2)cc1OC (configuration not stated),inactive
5,COc1ccc(C)cc1NC(=O)C(NS(=O)(=O)c1cccs1)c1ccccc1 (configuration not stated),inactive
6,CCN(CC)CCCNC(=O)c1ccc(-c2nc(CN3CCc4ccccc43)c(C)o2)cc1,13.1 µM (active)
7,CCCC1=Nc2cc(C(=O)NCCOC)ccc2Sc2ccccc21,inactive
8,Cc1cccc(OCC(=O)Nc2ccccc2OCc2cc(=O)n3ccccc3n2)c1,inactive
9,CCN1CCOC(=O)C1CC(=O)Nc1ccc(Br)cc1 (configuration not stated),inactive
10,CCOC(=O)N1CCc2c(sc3c2C(=O)NC(c2ccc(C(=O)OC)cc2)N3)C1 (configuration not stated),inactive
11,COc1ccc(-c2nnc(SCc3cc(=O)c4cc(C)cc(C)c4[nH]3)n2C)cc1,18.5 µM (active)
12,CCc1ccc(NC(=O)c2cc(S(=O)(=O)NC3CCCC3)ccc2F)cc1,inactive
13,Cc1c(Cl)ccc2sc(NC(=O)c3ccc(S(=O)(=O)N4CCCc5ccccc54)cc3)nc12,inactive
14,CCc1ccc(NC(=O)CSc2nc3n[nH]c(C)c3c(=N)n2-c2ccc(C)cc2)cc1,inactive
15,COc1ccccc1NC(=O)c1c(NCc2ccc(C)o2)sc2c1CCCCC2,inactive
16,CCCCN1C(=O)C(O)(CC(=O)c2ccc(CC)cc2)c2cc(Br)ccc21 (configuration not stated),18.5 µM (active)
17,CC(=O)c1ccc(N2CCN(C(=O)C3CCCN(S(=O)(=O)c4ccc(Br)s4)C3)CC2)cc1 (configuration not stated),inactive
18,Cc1ccc(C)c(NC(=O)c2nc(S(=O)(=O)Cc3ccc(F)cc3)ncc2Cl)c1,3.29 µM (active)
19,COc1ccc(-c2nc(SCC(=O)Nc3c(C)cc(C)cc3C)n[nH]2)cc1,inactive
20,CCCCN1C(=O)C(O)(c2c[nH]c3ccccc23)c2cc(Br)ccc21 (configuration not stated),inactive
21,CCN(CCCNC(=O)c1cc2c(=O)[nH]c3ccccc3c2s1)c1ccccc1,inactive
22,CC(C)CCN(C(=O)Nc1ccc(Cl)c(Cl)c1)C1CCN(C(C)C)CC1,inactive
23,CCc1ccccc1NS(=O)(=O)c1ccc2[nH]cc(C(=O)NC3CCCC3)c(=O)c2c1,inactive

row,Compound,Potency
1,Cc1cccc(-c2nc3cc(NC(=O)Cc4ccc(Cl)cc4)ccc3o2)c1,inactive
2,COc1ccc(NC(=O)CSCc2cnn(-c3ccccc3)c2-n2cccc2)cc1,inactive
3,Cc1ccc(NC(=O)CSc2nc(-c3cccs3)cc(C(F)(F)F)n2)cc1C,inactive
4,CCOc1ccc(Nc2nc(N)c(C(=O)c3ccccc3Cl)s2)cc1,inactive
5,Brc1ccc(Nc2c3c(nc4nncn24)CCC3)cc1,10.4 µM (active)
6,Cc1ccc(NC(=O)c2nc(S(=O)(=O)Cc3ccc(F)cc3)ncc2Cl)cc1C,1.65 µM (active)
7,COc1ccc(OC)c(Nc2ncnc3c2cnn3-c2cccc(Cl)c2)c1,inactive
8,COc1ccc(NC(=O)c2c(C)oc3ccc(O)c(CN4CCCC(C)C4)c23)cc1 (configuration not stated),inactive
9,CCOC(=O)c1c(-c2ccccc2)oc2ccc(N(C(C)=O)S(=O)(=O)c3ccc(CC)cc3)cc12,inactive
10,COc1ccc(N2CCN(C(=O)CSCc3ccc(C)cc3)CC2)cc1,inactive
11,COc1cccc(-c2ccc3c(N)c(C(=O)c4ccc(Cl)cc4)sc3n2)c1,10.4 µM (active)
12,CCOc1ccc(-c2nnc(SCC(=O)Nc3cccc(OC)c3)nc2-c2ccc(OCC)cc2)cc1,inactive
13,COc1ccc(NC(=O)c2c(C)oc3ccc(O)c(CN4CCN(Cc5ccccc5)CC4)c23)cc1Cl,inactive
14,Cc1cc2c(cc1C)NC(CC(=O)Nc1ccccc1)C(=O)N2 (configuration not stated),inactive
15,CCCN(C(=O)Cn1ncc2c([nH]c3ccc(C)cc32)c1=O)c1ccccc1C,inactive
16,Cc1oc2ccc(O)c(CN(C)Cc3ccccc3)c2c1C(=O)Nc1ccccc1,inactive
17,Cc1ccc(CCNC(=O)c2c3c(nc4ccccc24)C(=O)N(C2CCCCC2)C3)cc1,inactive
18,Cc1cc(C)c(NC(=O)Cn2c(=O)n(CCC(=O)NCc3ccc4c(c3)OCO4)c(=O)c3ccccc32)c(C)c1,inactive
19,COc1ccc2nc(C)cc(Nc3ccc(Cl)c(Cl)c3)c2c1,13.1 µM (active)
20,Cc1ccc(Cl)cc1N1CCN(C(=O)c2ccc3c(c2)N(Cc2ccc(F)cc2)CCS3)CC1,inactive
21,CCOc1ccccc1C(=O)N(Cc1ccco1)Cc1ccccc1F,inactive
22,Cc1cc(-c2ccc(C)c(S(=O)(=O)N3CCOc4ccc(Cl)cc43)c2)on1,inactive
23,COc1ccc(NC(=O)[C@H]2O[C@@H]3OC(C)(C)O[C@@H]3[C@H]3OC(C)(C)O[C@H]32)c(OC)c1,inactive
